Source: PubChem BioAssay AID588358 (NMMLSC, 2011)
Among all 310,000 compounds or so, about 1,500 (0.48%) were called active. This is one part of a sample in which actives are shown more often than they occur. Values without a mark were called inactive.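 How the source made its calls: active means binding more than 3 SD below its plate's average and above zero; inconclusive means below that plate limit but binding exactly zero; inactive means the rest.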

These compounds were tested against Desmoglein-3 (Homo sapiens) (UniProt P32926) (assay: blockers of anti-DSG3 scFv binding – biochemical, bead-based, flow cytometry, scFv-GFP, primary screen (AID 588358;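 further: hits lower antibody fragment binding to DSG3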)). Conditions: DSG3-coupled beads, at 10 µM, active compounds read low.
Sequence of Desmoglein-3 (Homo sapiens) (P32926 whole entry, looked up, the tested form may be a part): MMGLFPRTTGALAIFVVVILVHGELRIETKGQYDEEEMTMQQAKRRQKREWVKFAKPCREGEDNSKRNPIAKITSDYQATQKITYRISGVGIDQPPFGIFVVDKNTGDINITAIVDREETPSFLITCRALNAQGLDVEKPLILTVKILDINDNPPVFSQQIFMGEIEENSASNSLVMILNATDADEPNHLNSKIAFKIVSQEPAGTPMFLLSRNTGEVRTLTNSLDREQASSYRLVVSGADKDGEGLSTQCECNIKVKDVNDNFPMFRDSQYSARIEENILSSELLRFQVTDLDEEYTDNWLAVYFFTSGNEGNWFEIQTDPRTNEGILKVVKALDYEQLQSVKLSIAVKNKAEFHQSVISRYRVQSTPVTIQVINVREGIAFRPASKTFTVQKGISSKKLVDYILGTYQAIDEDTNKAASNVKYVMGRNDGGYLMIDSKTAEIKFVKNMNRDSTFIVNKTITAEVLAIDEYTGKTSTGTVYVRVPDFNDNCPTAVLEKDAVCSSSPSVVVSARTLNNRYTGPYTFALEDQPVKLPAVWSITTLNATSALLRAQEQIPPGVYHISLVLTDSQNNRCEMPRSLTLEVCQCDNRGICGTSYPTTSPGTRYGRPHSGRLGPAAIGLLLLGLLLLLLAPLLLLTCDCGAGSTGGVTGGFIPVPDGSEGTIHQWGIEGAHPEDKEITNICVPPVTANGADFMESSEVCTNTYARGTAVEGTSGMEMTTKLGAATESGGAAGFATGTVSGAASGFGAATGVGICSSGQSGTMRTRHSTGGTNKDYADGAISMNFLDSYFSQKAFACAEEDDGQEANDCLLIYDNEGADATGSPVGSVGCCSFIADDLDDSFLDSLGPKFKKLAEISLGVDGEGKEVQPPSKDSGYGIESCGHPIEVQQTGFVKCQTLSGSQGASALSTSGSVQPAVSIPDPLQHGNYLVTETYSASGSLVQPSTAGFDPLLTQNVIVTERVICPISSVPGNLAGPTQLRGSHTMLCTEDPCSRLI

Row | SMILES | binding (percent of control)
1 | Cc1cccc(OCCNC(=O)CSc2ccc(C(F)(F)F)cc2[N+](=O)[O-])c1 | 114%
2 | CC(C)CCOc1ccc(C(=O)Nc2cc(S(=O)(=O)N3CCOCC3)ccc2N2CCOCC2)cc1 | 102%
3 | CC(=O)c1c(C)n(-c2ccc(C)cc2)c2ccc(O)cc12 | 61.8% (active)
4 | O=C(Nc1cccnc1Cl)c1cc(-c2ccccc2O)on1 | 92.4%
5 | CC(=O)Nc1ccc(NC(=O)CSc2ncnc3c2cnn3Cc2ccccc2)cc1 | 76.2% (active)
6 | Cc1ccc(-c2nc(C#N)c(NCCCn3ccnc3)o2)cc1 | 66.2% (active)
7 | COc1cc(-c2nnn(CC(=O)NCc3ccccc3)n2)cc(OC)c1OC | 89.3%
8 | CN(C)C(CNC(=O)c1cccc(S(=O)(=O)N2CCc3ccccc3C2)c1)c1ccccc1 (centres undefined) | 97.5%
9 | O=C(O)c1ccccc1CSc1nc2ccccc2s1 | 116%
10 | O=C(CSc1ncn[nH]1)Nc1nc2c(F)c(F)c(F)cc2s1 | 94%
11 | CN(Cc1ccccc1)C(=O)CCC1CCN(C(=O)c2ccco2)CC1 | 91.8%
12 | CCOC(=O)c1c(C)[nH]c(C)c1C(=O)COC(=O)/C=C/c1cccc([N+](=O)[O-])c1 | 98.5%
13 | CSc1ncccc1C(=O)N1CCCC(Nc2ccc(F)c(F)c2)C1 (centres undefined) | 104%
14 | O=C(N/N=C/c1cccnc1)c1cc2ccccc2cc1O | 97.3% (active)
15 | Cc1cc(C)n(-c2ccc(C(=O)O)cc2[N+](=O)[O-])n1 | 102%
16 | CCOc1cc(C2C(C(=O)c3ccco3)=C(O)C(=O)N2Cc2ccccc2)ccc1O (centres undefined) | 104%
17 | COc1ccc(NC(=O)Cn2nnc(C(=O)NCCc3ccc(OC)c(OC)c3)c2N)cc1 | 103%
18 | COc1ccc(NC(=O)[C@H](NC(=O)[C@@H]2Cc3ccccc3CN2)c2ccccc2)cc1 | 103%
19 | COc1ccc(NC(=O)CS(=O)(=O)c2ccccc2)cc1 | 103%
20 | COc1ccc(-c2cc(C(=O)NCCCn3ccnc3)no2)cc1 | 104%
21 | Cc1ccc(S(=O)(=O)N2C[C@H]3C(=O)C[C@@H](c4cccc5ccccc45)N(S(=O)(=O)c4ccc(C)cc4)[C@H]3C[C@H]2c2ccc(Cl)cc2)cc1 | 99.7%
22 | COc1ccc(CN(Cc2ccc(OC)cc2)C(=O)c2cccs2)cc1 | 100%
23 | COc1ccc(N2C(=O)CC(N3CCC(C(N)=O)CC3)C2=O)cc1 (centres undefined) | 97.6%
24 | Cn1ncc([N+](=O)[O-])c1C(=O)Nc1cc(Cl)ccc1Cl | 102%
25 | O=C(c1ccc(N2CCCC2=O)cc1)N1CCN(c2ccc(C(F)(F)F)cc2[N+](=O)[O-])CC1 | 99%

Row | SMILES | binding (percent of control)
26 | Cc1ccc(S(=O)(=O)NCCNC(C)c2ccc(Br)cc2)cc1 (centres undefined) | -19.8% (active)
27 | O=C(Nc1cccc(-n2cnnn2)c1)c1cccnc1 | 104%
28 | O=C(NCCc1cccc(F)c1)C1CC(O)CN1C(=O)Nc1ccccc1 (centres undefined) | 94.3%
29 | O=S(=O)(c1ccc(Br)cc1)c1nc(-c2ccccc2)oc1NCc1cccnc1 | 78.8%
30 | O=C(c1ccco1)N1CCN(Cc2cccc(C(F)(F)F)c2)CC1 | 107%
31 | CC(=O)Nc1c(-c2ccc(C)cc2)nc2ccc(Cl)cn12 | 98.5%
32 | CC(C)CNS(=O)(=O)c1ccc(C(=O)Nc2ccc3c(c2)OCO3)cc1 | 85.2%
33 | COc1cccc(/C=N/NC(=O)C(=O)N2CCCC2)c1 | 102%
34 | O=C(NN=Cc1ccc([N+](=O)[O-])cc1)C1CC1 | 122%
35 | Cc1cc2cc(CNC(=O)c3ccc(S(=O)(=O)N4CCOCC4)cc3)ccc2[nH]1 | 95.4%
36 | COc1cc(C=NC2CCCCC2)ccc1O | 106%
37 | Cc1cc(Nc2ccc(C)c(C)c2)n2ncnc2n1 | 95%
38 | CCOC(=O)c1c(S(=O)(=O)Nc2cccc(Cl)c2)c(C)n(C)c1C | 52% (active)
39 | COc1ccc(C=C2CCC3C(CCCC34OCCO4)C2=O)cc1 (centres undefined) | 104%
40 | O=C(CN1C(=O)c2ccc([N+](=O)[O-])cc2C1=O)Nc1nnc(C2CC2)s1 | 66.2% (active)
41 | Cc1ccc(-n2nc3cc(C)c(NC(=O)c4cccnc4)cc3n2)cc1 | 78.3% (active)
42 | O=C(N/N=C/c1ccc([N+](=O)[O-])cc1)C(=O)N1CCCC1 | -16.9% (active)
43 | COc1cccc(NC(=O)CN(C)C(=O)c2ccccc2CCc2ccccc2)c1 | 108%
44 | O=C(N/N=C\c1cccnc1)c1cc(-c2ccccc2)nc2c(Cl)cccc12 | 111%
45 | CC(C)n1ncc2c(C(=O)N3CCN(Cc4cccs4)CC3)cc(C3CC3)nc21 | 101%
46 | COc1ccc(CCNC(=S)N2CCN(S(=O)(=O)c3ccc(Cl)cc3)CC2)cc1 | 106%
47 | COc1ccc(CN2C(=O)C(CC(=O)NC3CCCCC3)CC(C(=O)N3CCOCC3)=C2C)cc1 (centres undefined) | 102%
48 | Cc1ccc(NC(=O)Cn2sc3ccccc3c2=O)cc1 | 58.5% (active)
49 | N#Cc1ccc(COC(=O)Cn2nnc(-c3ccccc3)n2)cc1 | -1.31% (active)
